# Data from PubChem BioAssay (EPA / NIEHS).
# “And” between values parts separate entries of the source, which are not always exact repeats. Equal values may be shown once. Records with an inconclusive call do not appear. A structure can be active in one record and inactive in another. The source made the active and inactive calls. Rule for the calls: active = hit-call score of the fitted dose curve at least 0.9, where 1 is the maximum; inconclusive = response in the unintended direction; inactive = score below 0.9.
# System: rat Norepinephrine Transporter (NET), gene 83511
# Test: NVS_TR_rNET: NovaScreen (NVS) Transporter Assay for rat Norepinephrine Transporter (NET) (AID 2283373)
# Protocol: NVS_TR_rNET is a biochemical, single-readout assay that uses extracted gene-proteins from Rat forebrain membranes in a tissue-based cell-free assay. Measurements were taken 1 hour after chemical dosing in a 48-well plate.NVS_TR_rNET is one of one assay component(s) measured or calculated from the NVS_TR_rNET assay. It is designed to make measurements of radioligand binding, a form of binding reporter, as detected with scintillation counting signals by Filter-based radiodetection technology.Data from the assay component NVS_TR_rNET was analyzed into 1 assay endpoint. This assay endpoint, NVS_TR_rNET, was analyzed in the positive analysis fitting direction relative to DMSO as the negative control and baseline of activity. Using a type of binding reporter, loss-of-signal activity can be used to understand changes in the binding as they relate to the gene Slc6a2. Furthermore, this assay endpoint can be referred to as a primary readout, because the performed assay has only produced 1 assay endpoint. To generalize the intended target to other relatable targets, this assay endpoint is annotated to the transporter intended target family, where the subfamily is neurotransmitter transporter.
# Binding assays used specific radioligands (tritiated, iodinated) with non-radioactive competitive displacement ligands in agonist or antagonist protocols (as indicated) and various reference compounds and inhibitors to titrate specific binding to receptors and transporters. Most enzyme assays (CYPs, kinases, phosphatases, proteases, HDACs) used recombinant protein and specific substrates (fluorescence mostly, some colorimetric and radioactive) and inhibitors, followed by a biochemical separation of substrate and product. All assays for the biochemical HTS were initially run in duplicate at a single concentration (10 uM for CYP450 assays and 25 uM for all others). […] Each assay was run with positive and negative controls, and concurrent controls on every plate. […]
Structure (SMILES),AC50,outcome
CC1=C(C(=O)Nc2ccccc2)SCCO1,8.37 µM (active),–
Oc1ccccc1-c1ccccc1,–,inactive
CCCCNC(=O)n1c(NC(=O)OC)nc2ccccc21,–,inactive

# Target: human Dopamine Transporter (DAT), SLC6A3 (gene 6531) (UniProt Q01959)
# Test: NVS_TR_hDAT: NovaScreen (NVS) Transporter Assay for human Dopamine Transporter (DAT) (AID 2283374);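 note: activity means loss of bound radioligand signal relative to DMSO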
# Outline: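 hDAT membranes + tritiated/iodinated radioligand, competitive displacement; 1 h; filter scintillation readout. Single conc 25 uM (duplicate), then conc-response for actives. DMSO = negative control.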
# Sequence of human Dopamine Transporter (DAT), SLC6A3 (gene 6531) (Q01959 whole entry, looked up): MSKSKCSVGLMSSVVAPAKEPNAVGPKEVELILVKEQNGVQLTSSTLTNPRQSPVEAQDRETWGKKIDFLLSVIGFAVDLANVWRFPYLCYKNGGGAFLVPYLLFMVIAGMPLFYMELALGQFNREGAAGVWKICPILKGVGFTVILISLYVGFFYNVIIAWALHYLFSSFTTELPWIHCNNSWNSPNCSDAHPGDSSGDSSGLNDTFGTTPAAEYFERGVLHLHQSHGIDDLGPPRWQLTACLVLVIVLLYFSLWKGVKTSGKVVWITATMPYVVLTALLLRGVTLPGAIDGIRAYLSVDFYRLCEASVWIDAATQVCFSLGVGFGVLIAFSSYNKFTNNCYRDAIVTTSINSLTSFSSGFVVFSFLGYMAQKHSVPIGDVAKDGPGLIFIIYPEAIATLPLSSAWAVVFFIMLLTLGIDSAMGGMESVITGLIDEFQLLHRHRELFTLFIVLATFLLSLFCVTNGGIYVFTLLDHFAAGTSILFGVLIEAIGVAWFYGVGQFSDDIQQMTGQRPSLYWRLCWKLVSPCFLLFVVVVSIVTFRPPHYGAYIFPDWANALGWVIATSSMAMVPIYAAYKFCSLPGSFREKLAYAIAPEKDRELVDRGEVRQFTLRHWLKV
Structure (SMILES),AC50,outcome
CC1=C(C(=O)Nc2ccccc2)SCCO1,9.69 µM (active),–
OC(c1ccc(Cl)cc1)(c1cncnc1)c1ccccc1Cl (stereo not drawn),0.944 µM (active),–
N#CC(CCc1ccc(Cl)cc1)(Cn1cncn1)c1ccccc1 (stereo not drawn),7.06 µM (active),–
C=CCC1=C(C)C(OC(=O)C2C(C=C(C)C)C2(C)C)CC1=O (stereo not drawn),7.76 µM (active) and 487 nM (active) and 23.7 µM (active),inactive
Fc1ccc(Oc2ccnc3cc(Cl)cc(Cl)c23)cc1,9.77 µM (active),–
CCCCOC(=O)c1ccccc1C(=O)OCCCC,–,inactive
C#CCOS(=O)OC1CCCCC1Oc1ccc(C(C)(C)C)cc1 (stereo not drawn),9.17 µM (active),–
COC(=O)C(C)Oc1ccc(Oc2ccc(Cl)cc2Cl)cc1 (stereo not drawn),14.2 µM (active),inactive
CCc1nn(C)c(C(=O)NCc2ccc(C(C)(C)C)cc2)c1Cl,6.22 µM (active),–
CON(C)C(=O)Nc1ccc(Cl)c(Cl)c1,13.4 µM (active),–
CCOc1cc(Oc2ccc(C(F)(F)F)cc2Cl)ccc1[N+](=O)[O-],6.37 µM (active),–
CC1COC(Cn2cncn2)(c2ccc(Oc3ccc(Cl)cc3)cc2Cl)O1 (stereo not drawn),2.93 µM (active),–
Cc1c(F)c(F)c(COC(=O)C2C(/C=C(\Cl)C(F)(F)F)C2(C)C)c(F)c1F (stereo not drawn),8.33 µM (active),–
CO/C=C(/C(=O)OC)c1ccccc1Oc1cc(Oc2ccccc2C#N)ncn1,–,inactive
C=CCC1=C(C)[C@@H](OC(=O)[C@@H]2[C@@H](C=C(C)C)C2(C)C)CC1=O,18.6 µM (active),–
COc1ccc(C(c2ccc(OC)cc2)C(Cl)(Cl)Cl)cc1,–,inactive

# Target: rat Serotonin Transporter (SERT), Slc6a4 (gene 25553) (UniProt P31652)
# Test: NVS_TR_rSERT: NovaScreen (NVS) Transporter Assay for rat Serotonin Transporter (SERT) (AID 2283375)
# Outline: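 Rat forebrain membranes; radioligand displacement at SERT read by filter-based scintillation counting, 1 h after dosing. Screened in duplicate at 25 uM, actives then run in concentration series; loss of signal versus DMSO baseline.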
# Sequence of rat Serotonin Transporter (SERT), Slc6a4 (gene 25553) (P31652 whole entry, looked up): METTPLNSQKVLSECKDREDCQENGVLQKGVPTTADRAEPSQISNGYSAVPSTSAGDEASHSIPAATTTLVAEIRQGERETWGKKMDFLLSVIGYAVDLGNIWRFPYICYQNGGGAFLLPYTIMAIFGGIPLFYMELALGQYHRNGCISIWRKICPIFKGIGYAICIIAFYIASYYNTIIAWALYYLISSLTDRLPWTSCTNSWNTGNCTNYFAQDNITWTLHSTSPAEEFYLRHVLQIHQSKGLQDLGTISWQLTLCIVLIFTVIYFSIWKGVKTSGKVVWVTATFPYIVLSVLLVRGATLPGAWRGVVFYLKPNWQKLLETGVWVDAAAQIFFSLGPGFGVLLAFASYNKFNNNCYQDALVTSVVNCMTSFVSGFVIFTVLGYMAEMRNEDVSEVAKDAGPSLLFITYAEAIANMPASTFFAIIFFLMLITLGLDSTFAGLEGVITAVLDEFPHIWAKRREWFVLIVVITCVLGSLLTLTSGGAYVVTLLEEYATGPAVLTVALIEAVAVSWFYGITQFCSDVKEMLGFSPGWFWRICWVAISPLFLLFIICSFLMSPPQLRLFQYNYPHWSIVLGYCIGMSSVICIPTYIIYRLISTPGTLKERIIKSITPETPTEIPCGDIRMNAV
row,Structure (SMILES),outcome
1,COc1nc(NC(C)C)nc(NC(C)C)n1,inactive
2,O=C(Nc1ccccc1)Nc1ccnc(Cl)c1,inactive
3,COc1nc(C)nc(NC(=O)NS(=O)(=O)c2ccccc2CCC(F)(F)F)n1,inactive
4,Cc1cc(Cl)ccc1OCC(=O)O,inactive

# Target: Norway rat Vesicular Monoamine Transporter (VMAT2), neurotransmitter transporter, Slc18a2 (gene 25549) (UniProt Q01827)
# Test: NVS_TR_rVMAT2: NovaScreen (NVS) Transporter Assay for Norway rat Vesicular Monoamine Transporter (VMAT2), neurotransmitter transporter (AID 2283376);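 note: actives lower the bound radioligand signal below the DMSO level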
# Outline: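 Filter-based scintillation counting of radioligand bound to rat forebrain-derived VMAT2 protein, cell-free, 1 h post-dose. Signal loss relative to DMSO control scored; single-concentration duplicate screen (25 uM) followed by concentration-response testing of actives.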
# Sequence of Norway rat Vesicular Monoamine Transporter (VMAT2), neurotransmitter transporter, Slc18a2 (gene 25549) (Q01827 whole entry, looked up): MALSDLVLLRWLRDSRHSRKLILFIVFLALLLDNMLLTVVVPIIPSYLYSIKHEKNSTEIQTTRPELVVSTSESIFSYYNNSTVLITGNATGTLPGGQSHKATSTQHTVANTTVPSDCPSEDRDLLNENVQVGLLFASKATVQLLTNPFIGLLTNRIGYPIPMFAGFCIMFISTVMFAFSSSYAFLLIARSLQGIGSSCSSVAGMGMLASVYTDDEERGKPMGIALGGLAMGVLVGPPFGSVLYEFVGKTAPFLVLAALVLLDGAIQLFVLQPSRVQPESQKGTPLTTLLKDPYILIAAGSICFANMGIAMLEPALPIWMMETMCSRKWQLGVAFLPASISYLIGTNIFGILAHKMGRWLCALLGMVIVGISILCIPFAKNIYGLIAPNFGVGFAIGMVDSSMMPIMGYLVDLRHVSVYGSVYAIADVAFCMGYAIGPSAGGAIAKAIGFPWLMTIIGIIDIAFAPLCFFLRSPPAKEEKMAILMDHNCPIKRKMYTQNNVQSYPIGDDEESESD
Structure (SMILES),AC50,outcome
CCCCNC(=O)OCC#CI,1.59 µM (active) and 4.96 µM (active),–
CCOC(=O)C(Cl)Cc1cc(-n2nc(C)n(C(F)F)c2=O)c(F)cc1Cl (stereo not drawn),–,inactive
CC1COC(Cn2cncn2)(c2ccc(Oc3ccc(Cl)cc3)cc2Cl)O1 (stereo not drawn),–,inactive
CCCCC(CC)COC(=O)c1ccccc1C(=O)OCC(CC)CCCC (stereo not drawn),–,inactive
O=C(Nc1ccccc1)Nc1ccnc(Cl)c1,6.12 µM (active),–
COc1ccc(C(c2ccc(OC)cc2)C(Cl)(Cl)Cl)cc1,–,inactive

# Target: human Norepinephrine Transporter (NET), SLC6A2 (gene 6530) (UniProt P23975)
# Test: NVS_TR_hNET: NovaScreen (NVS) Transporter Assay for human Norepinephrine Transporter (NET) (AID 2283377);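 note: cell-free membrane protein extracted from CHO cells expressing human NET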;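 for AC50: displacement of radioligand from human NET seen as loss of scintillation signal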
# Outline: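 CHO cell extracts expressing the transporter; tritiated or iodinated tracer displaced competitively; filtration plus scintillation readout at 1 h. Single-point duplicates at 25 uM, concentration series for follow-up; activity = signal drop relative to DMSO.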
# Sequence of human Norepinephrine Transporter (NET), SLC6A2 (gene 6530) (P23975 whole entry, looked up): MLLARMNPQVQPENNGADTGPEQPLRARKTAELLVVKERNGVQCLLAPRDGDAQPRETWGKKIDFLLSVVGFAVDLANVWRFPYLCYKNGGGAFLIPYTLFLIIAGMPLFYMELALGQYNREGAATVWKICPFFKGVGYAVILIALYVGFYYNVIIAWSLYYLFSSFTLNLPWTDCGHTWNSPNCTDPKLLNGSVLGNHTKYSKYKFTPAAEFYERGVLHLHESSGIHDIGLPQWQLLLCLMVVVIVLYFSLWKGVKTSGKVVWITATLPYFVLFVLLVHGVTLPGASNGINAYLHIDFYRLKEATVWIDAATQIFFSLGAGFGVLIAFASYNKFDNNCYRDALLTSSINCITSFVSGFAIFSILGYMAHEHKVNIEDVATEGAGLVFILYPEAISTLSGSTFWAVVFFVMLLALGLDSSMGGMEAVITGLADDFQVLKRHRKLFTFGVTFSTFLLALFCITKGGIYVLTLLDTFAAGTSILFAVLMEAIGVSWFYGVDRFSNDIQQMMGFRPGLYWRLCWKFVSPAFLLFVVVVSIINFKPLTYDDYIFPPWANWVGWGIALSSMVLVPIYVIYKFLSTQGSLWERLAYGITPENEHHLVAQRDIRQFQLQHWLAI
Structure (SMILES),AC50,outcome
CC1=C(C(=O)Nc2ccccc2)SCCO1,11.6 µM (active),–
Oc1ccccc1-c1ccccc1,15 µM (active),–
CCCCNC(=O)OCC#CI,9.04 µM (active) and 9.55 µM (active),–
C=CCC1=C(C)C(OC(=O)C2C(C=C(C)C)C2(C)C)CC1=O (stereo not drawn),–,inactive
CON(C)C(=O)Nc1ccc(Cl)c(Cl)c1,25 µM (active),inactive
CC1COC(Cn2cncn2)(c2ccc(Oc3ccc(Cl)cc3)cc2Cl)O1 (stereo not drawn),12 µM (active),–
COc1ccc(C(c2ccc(OC)cc2)C(Cl)(Cl)Cl)cc1,–,inactive

# Target: mouse Estrogen Receptor alpha (Era), Esr1 (gene 13982) (UniProt P19785)
# Test: NVS_NR_mERa: NovaScreen (NVS) Nuclear Receptor Binding Assay for mouse Estrogen Receptor alpha (Era) (AID 2283378);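 note: hit means loss of bound radioligand signal relative to DMSO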
# Outline: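 Cell-free radioligand competitive displacement binding, read by filter-based scintillation counting 18 h after dosing. Primary screen run in duplicate at 25 uM, actives retested in concentration series; loss of signal versus DMSO.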
# Sequence of mouse Estrogen Receptor alpha (Era), Esr1 (gene 13982) (P19785 whole entry, looked up): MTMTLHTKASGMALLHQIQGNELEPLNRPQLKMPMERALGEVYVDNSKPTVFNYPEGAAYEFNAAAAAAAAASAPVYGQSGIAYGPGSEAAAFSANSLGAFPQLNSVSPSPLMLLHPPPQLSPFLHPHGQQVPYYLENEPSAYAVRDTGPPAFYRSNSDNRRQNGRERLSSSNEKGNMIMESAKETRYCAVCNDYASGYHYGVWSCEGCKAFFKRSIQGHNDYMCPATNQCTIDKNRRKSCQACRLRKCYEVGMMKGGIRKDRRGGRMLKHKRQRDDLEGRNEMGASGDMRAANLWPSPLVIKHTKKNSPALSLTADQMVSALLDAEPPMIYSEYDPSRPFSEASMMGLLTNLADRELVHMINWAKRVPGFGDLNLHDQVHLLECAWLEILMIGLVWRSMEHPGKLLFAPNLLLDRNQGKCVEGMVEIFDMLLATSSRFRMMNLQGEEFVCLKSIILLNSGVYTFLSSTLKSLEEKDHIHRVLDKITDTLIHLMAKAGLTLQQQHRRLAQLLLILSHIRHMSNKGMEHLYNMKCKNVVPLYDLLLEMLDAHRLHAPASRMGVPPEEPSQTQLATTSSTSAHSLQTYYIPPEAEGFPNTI
Structure (SMILES),outcome,AC50
CCCCNC(=O)OCC#CI,inactive,–
C=CCC1=C(C)C(OC(=O)C2C(C=C(C)C)C2(C)C)CC1=O (stereo not drawn),inactive,–
CCCCOC(=O)c1ccccc1C(=O)OCCCC,inactive,25 µM (active)
CON(C)C(=O)Nc1ccc(Cl)c(Cl)c1,inactive,–
CCNc1nc(Cl)nc(NC(C)C)n1,inactive,6.81 µM (active)
COc1ccc(C(c2ccc(OC)cc2)C(Cl)(Cl)Cl)cc1,–,3.48 µM (active)

# Target: Agonist Androgen Response Element (ARE), AR (gene 367) (UniProt P10275)
# Test: OT_AR_ARELUC_AG_1440: Odyssey Thera (OT) 24-hour CHO-K1 Luciferase Assay for Agonist Androgen Response Element (ARE) (AID 2283379)
# Outline: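 Gain-of-signal reporter endpoint: cells (CHO-K1, hamster) are treated 24 h, luciferin/ATP reagent added, and luminescence compared with DMSO baseline.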
# Sequence of Agonist Androgen Response Element (ARE), AR (gene 367) (P10275 whole entry, looked up): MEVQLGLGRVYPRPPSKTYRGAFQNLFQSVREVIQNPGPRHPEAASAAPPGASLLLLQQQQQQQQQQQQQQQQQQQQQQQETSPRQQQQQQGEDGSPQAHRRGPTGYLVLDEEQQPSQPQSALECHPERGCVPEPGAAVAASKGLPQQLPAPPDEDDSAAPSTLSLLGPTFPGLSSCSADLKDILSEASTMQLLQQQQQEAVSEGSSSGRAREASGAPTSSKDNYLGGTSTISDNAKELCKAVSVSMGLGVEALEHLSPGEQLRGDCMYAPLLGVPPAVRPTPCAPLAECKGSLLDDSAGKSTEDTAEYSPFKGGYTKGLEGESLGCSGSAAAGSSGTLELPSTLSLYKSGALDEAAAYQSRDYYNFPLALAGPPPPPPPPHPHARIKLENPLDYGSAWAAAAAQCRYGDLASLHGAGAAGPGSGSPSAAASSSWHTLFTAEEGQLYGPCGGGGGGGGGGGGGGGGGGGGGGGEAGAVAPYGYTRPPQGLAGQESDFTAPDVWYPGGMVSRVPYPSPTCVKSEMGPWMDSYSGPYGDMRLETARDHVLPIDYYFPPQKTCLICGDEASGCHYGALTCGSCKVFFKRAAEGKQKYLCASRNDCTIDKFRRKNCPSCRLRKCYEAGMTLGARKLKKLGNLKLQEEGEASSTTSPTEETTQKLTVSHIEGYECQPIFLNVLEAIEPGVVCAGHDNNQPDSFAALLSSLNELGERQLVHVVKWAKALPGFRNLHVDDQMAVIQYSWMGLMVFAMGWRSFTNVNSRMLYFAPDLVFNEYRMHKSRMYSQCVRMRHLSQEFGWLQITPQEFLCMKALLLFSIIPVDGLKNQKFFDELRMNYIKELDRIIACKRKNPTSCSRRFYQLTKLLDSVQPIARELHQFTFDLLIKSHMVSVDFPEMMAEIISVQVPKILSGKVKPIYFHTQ
Structure (SMILES),outcome,AC50
CC1=C(C(=O)Nc2ccccc2)SCCO1,inactive,–
N#CC(CCc1ccc(Cl)cc1)(Cn1cncn1)c1ccccc1 (stereo not drawn),inactive,–
CO/C=C(/C(=O)OC)c1ccccc1Oc1cc(Oc2ccccc2C#N)ncn1,inactive,–
O=C(Nc1ccccc1)Nc1ccnc(Cl)c1,inactive,–
Cc1cc(Cl)ccc1OCC(=O)O,inactive,24 µM (active)
CCCCNC(=O)n1c(NC(=O)OC)nc2ccccc21,inactive,–

# Target: Estrogen receptor beta (Homo sapiens) (UniProt Q92731)
# Test: OT_ER_ERbERb_1440: Odyssey Thera (OT) 24-hour HEK293T Protein-Complementation Assay for Estrogen Receptor-beta/-beta Homodimer (AID 2283380);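 note: scored as signal increase over DMSO baseline for both agonists and antagonists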
# Outline: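 HEK293T cells stably expressing ER beta LBD (aa 310-547) homodimer fragment-complementation reporter, dosed 24 h. Cells formaldehyde-fixed, Draq5-stained; gain in nuclear (agonist) or nuclear plus cytoplasmic (antagonist) fluorescence versus DMSO read by laser scanning cytometry.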
# Sequence of Estrogen receptor beta (Homo sapiens) (Q92731 whole entry, looked up): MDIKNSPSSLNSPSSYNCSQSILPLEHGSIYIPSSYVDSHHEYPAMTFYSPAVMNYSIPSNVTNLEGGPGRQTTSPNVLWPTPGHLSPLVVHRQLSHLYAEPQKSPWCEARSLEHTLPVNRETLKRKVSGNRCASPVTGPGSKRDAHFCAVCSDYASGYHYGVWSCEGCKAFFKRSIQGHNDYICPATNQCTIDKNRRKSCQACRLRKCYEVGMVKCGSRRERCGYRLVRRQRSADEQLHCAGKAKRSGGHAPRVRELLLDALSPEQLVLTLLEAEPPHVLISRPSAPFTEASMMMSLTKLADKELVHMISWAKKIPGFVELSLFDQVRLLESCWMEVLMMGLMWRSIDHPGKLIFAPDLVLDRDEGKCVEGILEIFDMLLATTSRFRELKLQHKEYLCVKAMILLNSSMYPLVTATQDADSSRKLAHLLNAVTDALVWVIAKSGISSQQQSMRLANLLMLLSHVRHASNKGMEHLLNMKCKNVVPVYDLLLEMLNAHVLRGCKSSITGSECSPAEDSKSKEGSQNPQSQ
Structure (SMILES),outcome,AC50
CC1=C(C(=O)Nc2ccccc2)SCCO1,inactive,–
Oc1ccccc1-c1ccccc1,inactive,–
CCCCNC(=O)OCC#CI,inactive,–
OC(c1ccc(Cl)cc1)(c1cncnc1)c1ccccc1Cl (stereo not drawn),inactive,–
N#CC(CCc1ccc(Cl)cc1)(Cn1cncn1)c1ccccc1 (stereo not drawn),inactive,–
Fc1ccc(Oc2ccnc3cc(Cl)cc(Cl)c23)cc1,inactive,–
CCCCOC(=O)c1ccccc1C(=O)OCCCC,–,33.4 µM (active) and 37.5 µM (active) and 31.9 µM (active)
C#CCOS(=O)OC1CCCCC1Oc1ccc(C(C)(C)C)cc1 (stereo not drawn),inactive,–
COC(=O)C(C)Oc1ccc(Oc2ccc(Cl)cc2Cl)cc1 (stereo not drawn),inactive,–
CCc1nn(C)c(C(=O)NCc2ccc(C(C)(C)C)cc2)c1Cl,inactive,–
CCOc1cc(Oc2ccc(C(F)(F)F)cc2Cl)ccc1[N+](=O)[O-],inactive,–
CC1COC(Cn2cncn2)(c2ccc(Oc3ccc(Cl)cc3)cc2Cl)O1 (stereo not drawn),inactive,–
CCCCC(CC)COC(=O)c1ccccc1C(=O)OCC(CC)CCCC (stereo not drawn),inactive,–
Cc1c(F)c(F)c(COC(=O)C2C(/C=C(\Cl)C(F)(F)F)C2(C)C)c(F)c1F (stereo not drawn),inactive,–
CCNc1nc(Cl)nc(NC(C)C)n1,inactive,–
COc1nc(NC(C)C)nc(NC(C)C)n1,inactive,–
CO/C=C(/C(=O)OC)c1ccccc1Oc1cc(Oc2ccccc2C#N)ncn1,inactive,–
COc1ccc(C(c2ccc(OC)cc2)C(Cl)(Cl)Cl)cc1,–,4.01 µM (active) and 3.74 µM (active) and 3.97 µM (active)
CCCCNC(=O)n1c(NC(=O)OC)nc2ccccc21,inactive,–
